PubChem BioAssay (NCI)
This is part of a sample that, as a whole, favours compounds with a hit. Of some 83,000 tested, about 20% had one in any assay.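 Step 1: grow cells in 96-well plates. Step 2: add test compound at a single concentration. Step 3: incubate 48 h. Step 4: record percent growth.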 Unmarked numbers belong to inactive results. Activity calls are given as the source filed them. How the source made its calls: active means growth percent below 10; inactive means the rest.

What was measured:
Assay in all cases: NCI-60 one-dose screen, 48 h (100 = growth as untreated, 0 = no growth, -100 = all killed)
Details in all cases: 10 µM unless noted
NCI-H23 lung = system: NCI-H23 lung
NCI-H226 lung = system: NCI-H226 lung
NCI-H322M lung = system: NCI-H322M lung
HOP-62 NSCLC = system: HOP-62 NSCLC
NCI-H460 lung = system: NCI-H460 lung
HOP-92 NSCLC = system: HOP-92 NSCLC
NCI-H522 lung = system: NCI-H522 lung
A549/ATCC NSCLC = system: A549/ATCC NSCLC
786-0 renal = system: 786-0 renal
COLO 205 colon = system: COLO 205 colon
DU-145 prostate = system: DU-145 prostate
K-562 leukemia = system: K-562 leukemia
MALME-3M melanoma = system: MALME-3M melanoma
MDA-MB-231 breast = system: MDA-MB-231 breast
RXF 393 renal = system: RXF 393 renal
SF-268 CNS = system: SF-268 CNS
SF-295 CNS = system: SF-295 CNS
SF-539 CNS = system: SF-539 CNS
UACC-257 melanoma = system: UACC-257 melanoma
M14 melanoma = system: M14 melanoma

| Compound | growth (NCI-H23 lung) | growth (NCI-H226 lung) [%] | growth (NCI-H322M lung) | growth (HOP-62 NSCLC) | growth (NCI-H460 lung) | growth (HOP-92 NSCLC) | growth (NCI-H522 lung) | growth (A549/ATCC NSCLC) | growth (786-0 renal) | growth (COLO 205 colon) | growth (DU-145 prostate) [%] | growth (K-562 leukemia) | growth (MALME-3M melanoma) | growth (MDA-MB-231 breast) | growth (RXF 393 renal) | growth (SF-268 CNS) [%] | growth (SF-295 CNS) | growth (SF-539 CNS) | growth (UACC-257 melanoma) | growth (M14 melanoma) |
| --- | --- | --- | --- | --- | --- | --- | --- | --- | --- | --- | --- | --- | --- | --- | --- | --- | --- | --- | --- | --- |
| CC1(C)CC[C@]2(C(=O)O)CC[C@]3(C)C(=CC[C@@H]4[C@@]5(C)C/C(=C/O)C(=O)C(C)(C)[C@@H]5CC[C@]43C)[C@@H]2C1 | 22.2% | 96.2 | 62.2% | 73.1% | 83.6% | 89% | 25.2% | 89.4% | 84.3% | 74.9% | 85.2 | 32.2% | 89.9% | 111% | 93.7% | 57.2 | 79.9% | 29.2% | 91.6% | 79.1% |
| O=C(Cn1c(-c2ccc([N+](=O)[O-])cc2)nc2ccccc21)NNC(=O)c1cccnc1 | 83.4% | 60.3 | 88.6% | 95.2% | 76.2% | 38% | 54.7% | 91.1% | 93% | 92.6% | 90.3 | 63.4% | 105% | 92.4% | 98.7% | 89.2 | 83.4% | 88.9% | 86.7% | 91% |
| O=C1CC(N2C(=O)/C(=C/C(Cl)=C\c3ccc([N+](=O)[O-])cc3)SC2=S)C(=O)N1c1ccc(Cl)cc1 (stereo not given) | 17.3% | 95.5 | 65.1% | 50.4% | 74.5% | -18.6% (active) | -26.4% (active) | 71% | -12.1% (active) | 4.01% (active) | 22.4 | 6.26% (active) | 22.9% | -3.07% (active) | -64.1% (active) | 21.8 | 40.7% | 15.9% | 57.8% | 23.9% |
| N#C/C(=C\c1ccc(-c2ccc(Cl)cc2)o1)C(=O)Nc1ncc(Cc2ccc(Cl)cc2)s1 | 31.8% | 65 | 22.8% | -9.27% (active) | -38.3% (active) | 94.6% | 46.3% | -8.3% (active) | 42% | 57.2% | 19.6 | 62.2% | 5.36% (active) | 36.7% | 109% | 71.6 | 9.09% (active) | 27.1% | -28.3% (active) | 39.1% |
| C#Cc1cccc(Nc2ncnc3ccc(-c4cncc(NS(C)(=O)=O)c4)cc23)c1 | 26.5% | 45 | 1.41% (active) | 32% | 51.6% | -12.2% (active) | 3.44% (active) | 48.8% | 40.6% | 17.7% | 28.3 | 37.2% | 33.2% | 23.7% | 7.78% (active) | 24.1 | 37.6% | 17% | 37.4% | 47% |
| O=C1c2cccnc2C(=O)c2c1c(C(=O)NCCn1ccnc1)c1ccccn21 | 5.02% (active) | 51.5 | 22.3% | 14% | -41.3% (active) | 56.3% | -9.62% (active) | 1.78% (active) | 49% | -27.6% (active) | 29.9 | 29.3% | -68.8% (active) | 13.6% | 59.7% | 23.6 | 29.5% | 9.99% (active) | -29% (active) | 7.17% (active) |
| Cc1nc2ncnc(Cl)c2[nH]1 | 95.3% | 101 | 98.2% | 112% | 104% | 77.7% | 91.3% | 93.1% | 105% | 113% | 106 | 97.3% | 106% | 103% | 112% | 103 | 107% | 103% | 91.1% | 88.8% |
| CC[C@]12C=CCN3CC[C@@]4(c5cc(NC(=O)CCC(=O)OCc6cn(Cc7ccc(F)cc7)nn6)c(OC)cc5N(C)[C@H]4[C@@](O)(C(=O)OC)[C@@H]1OC(C)=O)[C@@H]32 | 97.2% | 95.2 | 94.3% | 100% | 106% | 92.5% | 98.5% | 96.5% | 96.4% | 107% | 104 | 99.8% | 99.5% | 98.9% | 103% | 95.7 | 103% | 96.9% | 102% | 103% |
| O=C1c2c(c3c4ccc(Br)cc4oc3c3[nH]c4ccccc4c23)C(=O)N1O | 22.7% | 61.7 | 59.7% | 29.3% | 10.7% | -2.77% (active) | 6.86% (active) | 64.3% | 84.8% | 42.7% | 38.4 | 30.4% | 1.92% (active) | 80.1% | 31.7% | 13.9 | 34.4% | 7.26% (active) | 83.6% | 30.9% |
| CCOc1nc(-c2ccccc2)cc2c(O)c(C(=O)NN)[nH]c(=O)c12 | 117% | 105 | 104% | 123% | 86.1% | 93.2% | 88.5% | 103% | 97.3% | 121% | 120 | 134% | 112% | 99.3% | 108% | 86.2 | 107% | 96.9% | 103% | 98.8% |
| N#Cc1c(NC(=O)c2ccccc2)sc2c1CCC(=O)C2 | 5.05% (active) | 14.7 | 71.9% | 40.7% | 16.3% | -22.9% (active) | -12.7% (active) | 52.7% | 25.9% | -46.4% (active) | 40.7 | 4.06% (active) | -12.9% (active) | -11.3% (active) | -1.37% (active) | 16 | 21.7% | -28.4% (active) | 2.08% (active) | 14% |
| CSc1nnc(-c2cnn3c2NC(c2ccccc2)C3)n1-c1ccc(C(F)(F)F)cc1 (stereo not given) | 72.6% | 73.5 | 72.3% | 61.1% | 61.8% | 64.3% | 26.1% | 45.5% | 66.1% | 63.9% | 85.1 | 3.03% (active) | 69.8% | 64.8% | 79.1% | 65.1 | 32% | 80.3% | 51.4% | 54.3% |
| O=S(=O)(Nc1cc(Br)c(O)c2ccccc12)c1ccc(F)cc1 | 53.1% | 97.5 | 94.9% | 103% | 103% | 47.1% | 77.3% | 102% | 111% | 93.2% | 81.2 | 28.7% | 62.2% | 10.7% | 102% | 79.4 | 95% | 85.1% | 63.4% | 96.7% |
| CCCCCCCCCCCCCCCCCCOc1ccccc1CC(=O)OCC[N+]1(C)CCCC1 | 8.45% (active) | 13.4 | 68.1% | 53.5% | 27.5% | 32.7% | 6.85% (active) | 23% | 57.5% | 9.44% (active) | 45.4 | 27% | 31% | 4.95% (active) | -26.3% (active) | 20.7 | 58% | 40.2% | 75.3% | 20.7% |
| Cn1cc(-c2nonc2-c2c[nH]c3ccc(Br)cc23)c2cc(Br)ccc21 | 39.9% | 44.8 | 32.1% | 29.1% | 13.3% | 55.6% | 24.3% | 30.8% | 34.3% | 49.1% | 23.2 | 7.65% (active) | 39.9% | 31.9% | 18.2% | 37.8 | 22.4% | 46% | 66.8% | 42.7% |
